Test results published in PubChem BioAssay (NCATS).
Results filed as inconclusive are left out. Values without a mark were called inactive. The source made the active and inactive calls. Calls come from the whole dose curve; as a rule, active = well fitted cell-killing curve with a large enough effect; inconclusive = small, poorly fitted or top-dose-only effect; inactive = flat fitted curve, though single readings scatter.

Test: Cell Viability - LYMP2-024 (AID 988); note: nearly all actives have a fitted effect of over 60% in size;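 for activity change, negative = cytotoxicity: plate controls were DMSO only for no effect and 92 µM tetraoctylammonium bromide for full effect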
Conditions: LYMP2-024 lymphoblastoid cell viability; series mostly up to 92.2 µM; activity change, negative = cytotoxicity: at the top concentration
Source text: NIH Chemical Genomics Center [NCGC]
NIH Molecular Libraries Screening Centers Network [MLSCN]
National Institutes of Environmental Health Sciences [NIEHS]
National Toxicology Program [NTP]
We have developed a 1536-well cell-based assay for quantitative high throughput screening (qHTS) against a number of cell lines to determine in vitro cytotoxicity of small molecules. This particular assay uses a human lymphoblastoid cell line (LYMP2-024) purchased from Coriell Institute for Medical Research.
NCGC Assay Protocol Summary:
The CellTiter-Glo luminescent cell viability assay (Promega) is a homogeneous method to measure the number of viable cells in culture. The end point readout of this assay is based on quantitation of intracellular ATP, an indicator of metabolic activity, using the luciferase reaction. Luciferase catalyzes the oxidation of beetle Luciferin to oxyluciferin and light in the presence of ATP. The luminescent signal is proportional to amount of ATP present.
Using the CellTiter-Glo luminescent cell viability assay, the amount of cellular ATP was measured in the lymphoblastoid cell line with complete culture medium following compound treatment for 24 hours. The assay was performed in opaque white Kalypsys 1536-well plates. In the screen, tetraoctylammonium bromide was used as positive control. Library compounds were measured for their ability to cause acute toxicity in the cell line, as reflected by a decrease in intracellular ATP levels, in a concentration-dependent manner. […] AC50 values were determined from concentration-response data modeled with the standard Hill equation.
qHTS protocol for CellTiter Glo lymphoblastoid cellular assay
[Step] [Parameter] [Value] [Description]
1. Reagent; 5 uL; 2500 lymphoblastoid cells/well
2. Time; 5 hr; 37 C incubation
4. Controls; 23 nL; Tetraoctylammonium bromide 6.4pM to 92 uM
5. Time; 24 hr; 37 C incubation
6. Reagent; 5 uL; CellTiter Glo reagent
7. Time; 30 min; Room Temperature
8. Detection; Luminescence; Viewlux plate reader
Keywords: cell viability, cytotoxicity, lymphoblastoid cell line, luminescence, NTPHTS, NTPHTS_NCGC, NIEHS, DSSTox, MLSMR, MLSCN, NIH Roadmap, qHTS, NCGC
Potency is the fitted concentration of half-maximal effect.

Row | SMILES | activity change, negative = cytotoxicity [%] | Potency
1 | O=NN(CCO)CCO | -8.81 | –
2 | ClCBr | -13.3 | –
3 | COP(=S)(OC)Oc1ccc([N+](=O)[O-])cc1 | -13.1 | –
4 | CC(O)CCl (stereo not given) | 1.73 | –
5 | O=[N+]([O-])c1cccc2ccccc12 | -3.08 | –
6 | CCN(CC)c1ccccc1 | 1.58 | –
7 | CN=C=S | -0.332 | –
8 | CCCSC(=O)Cl | -2.25 | –
9 | CCOP(=S)(OCC)SCSC(C)(C)C | -2.05 | –
10 | C=CCOC(C)=O | 3.94 | –
11 | c1ccc(OP(Oc2ccccc2)Oc2ccccc2)cc1 | -8.22 | –
12 | O=C(Cl)C(Cl)(Cl)Cl | -5.52 | –
13 | Cc1ccc([N+](=O)[O-])cc1C | 0.311 | –
14 | C=CCOC(=O)c1ccccc1N | 2.98 | –
15 | C=CCc1ccc2c(c1)OCO2 | -2 | –
16 | Clc1ccc2ccccc2c1 | 1.54 | –
17 | Cc1cccc(C#N)c1 | -11.8 | –
18 | Cc1ccc2ccccc2c1 | -10.6 | –
19 | Clc1nc(Cl)nc(Nc2ccccc2Cl)n1 | -10.8 | –
20 | Brc1ccc(Oc2cc(Br)c(Br)cc2Br)c(Br)c1 | – | inactive

Row | SMILES | activity change, negative = cytotoxicity [%] | Potency
21 | ClC(Cl)=C(c1ccc(Cl)cc1)c1ccc(Cl)cc1 | – | inactive
22 | c1nc[nH]n1 | 2.79 | –
23 | C=CC(=C)C | 11 | –
24 | CCc1cccc(CC)c1N(COC)C(=O)CCl | – | 50.1 µM (active)
25 | C=CC(=O)OCC | 1.7 | –
26 | [O-][Br+2]([O-])O | – | inactive
27 | CCSC(=O)Cl | 3.78 | –
28 | COC1=CC(=O)O[C@@H](/C=C/c2ccc3c(c2)OCO3)C1 | -14.7 | –
29 | CCCCCCCC(=O)Cl | -4.12 | –
30 | ClC1=C(Cl)C2(Cl)C3C4CC(C5OC45)C3C1(Cl)C2(Cl)Cl (stereo not given) | – | 39.8 µM (active)
31 | NC(=S)Nc1ccccc1 | – | inactive
32 | CC(Cl)Cl | 0.918 | –
33 | CCCCOC(=O)c1ccccc1C(=O)OCCCC | -17.6 | –
34 | COc1ccc(C=O)cc1OC | 5.4 | –
35 | COC1=CC(=O)OC(CCc2ccccc2)C1 (stereo not given) | -12.5 | –
36 | Cc1ccc(O)c(C)c1 | -4.06 | –
37 | C[N+](C)(C)Cc1ccccc1 | 2.2 | –
38 | C[C@]12CC[C@H]3[C@@H](CCC4=CC(=O)CC[C@@]43C)[C@@H]1CC[C@@H]2O | -12.9 | –
39 | C=CC(C)=O | -3.85 | –
40 | O=NN(c1ccccc1)c1ccccc1 | 0.686 | –
